Laboratory results from the supplement of paper PMC11732987, “Enantioselective OTUD7B fragment discovery through chemoproteomics screening and high-throughput optimisation” (Communications Chemistry, 2025).

How the values were obtained:
Experiment in all cases: log2 ratio of Biotin-Ahx-Ub-VS probe labelling (fragment/DMSO); higher = less target engagement (more negative = stronger competition), active = hit call of the paper (q ≤ 0.05, log2 ratio ≤ -1)
Details in all cases: compound concentration: 200 uM; treatment time: 3 h
ALG13 = biological target: T1, ALG13 (UniProt Q9NP73)
T1 sequence (whole entry): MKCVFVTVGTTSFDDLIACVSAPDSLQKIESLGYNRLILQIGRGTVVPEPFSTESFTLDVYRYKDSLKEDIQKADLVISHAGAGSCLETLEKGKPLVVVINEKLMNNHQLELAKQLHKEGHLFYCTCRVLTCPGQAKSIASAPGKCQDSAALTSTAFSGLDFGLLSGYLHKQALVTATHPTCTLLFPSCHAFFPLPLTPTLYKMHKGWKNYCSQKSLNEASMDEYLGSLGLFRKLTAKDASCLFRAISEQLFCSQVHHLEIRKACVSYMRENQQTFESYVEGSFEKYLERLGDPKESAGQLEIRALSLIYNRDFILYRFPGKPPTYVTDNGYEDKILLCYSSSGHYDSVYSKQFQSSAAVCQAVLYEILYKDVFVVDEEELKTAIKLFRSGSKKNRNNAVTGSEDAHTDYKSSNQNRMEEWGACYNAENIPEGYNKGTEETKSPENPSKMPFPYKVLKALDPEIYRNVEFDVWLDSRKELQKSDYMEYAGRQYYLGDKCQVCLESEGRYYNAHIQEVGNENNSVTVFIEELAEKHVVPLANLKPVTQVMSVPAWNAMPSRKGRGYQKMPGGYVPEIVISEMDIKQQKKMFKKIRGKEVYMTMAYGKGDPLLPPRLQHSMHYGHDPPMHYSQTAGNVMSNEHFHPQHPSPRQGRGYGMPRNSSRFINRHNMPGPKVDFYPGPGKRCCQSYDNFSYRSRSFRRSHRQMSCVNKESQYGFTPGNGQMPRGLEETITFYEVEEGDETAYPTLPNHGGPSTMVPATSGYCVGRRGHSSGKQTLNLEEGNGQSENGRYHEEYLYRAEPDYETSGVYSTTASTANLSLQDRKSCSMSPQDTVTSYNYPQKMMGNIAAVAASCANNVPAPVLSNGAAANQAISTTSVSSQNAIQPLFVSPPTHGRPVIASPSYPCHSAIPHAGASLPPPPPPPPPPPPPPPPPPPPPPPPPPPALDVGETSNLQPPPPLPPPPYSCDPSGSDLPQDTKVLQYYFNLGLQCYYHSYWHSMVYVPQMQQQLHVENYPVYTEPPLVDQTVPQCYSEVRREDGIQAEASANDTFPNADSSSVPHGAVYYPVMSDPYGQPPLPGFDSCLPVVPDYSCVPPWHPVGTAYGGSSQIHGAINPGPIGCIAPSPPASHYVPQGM
Summary of the method: (§1)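 HEK293T lysate (495 µg per sample, in Tris/CHAPS/IGEPAL buffer with protease inhibitors) was treated in triplicate with fragment at 200 µM or with DMSO for 3 h. It was then treated with Biotin-Ahx-Ub-VS (0.5 µM final) for 1 h. Labelled DUBs were NeutrAvidin-enriched, digested with LysC and trypsin, and run by diaPASEF LC-MS/MS. Spectronaut label-free quantities were global-median-normalised. Values are average log2 ratios fragment/DMSO by unpaired t-test, using proteins with ≥2 unique peptides.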

ATXN3 = ATXN3 (UniProt P54252)
Chain of ATXN3 (P54252 whole entry): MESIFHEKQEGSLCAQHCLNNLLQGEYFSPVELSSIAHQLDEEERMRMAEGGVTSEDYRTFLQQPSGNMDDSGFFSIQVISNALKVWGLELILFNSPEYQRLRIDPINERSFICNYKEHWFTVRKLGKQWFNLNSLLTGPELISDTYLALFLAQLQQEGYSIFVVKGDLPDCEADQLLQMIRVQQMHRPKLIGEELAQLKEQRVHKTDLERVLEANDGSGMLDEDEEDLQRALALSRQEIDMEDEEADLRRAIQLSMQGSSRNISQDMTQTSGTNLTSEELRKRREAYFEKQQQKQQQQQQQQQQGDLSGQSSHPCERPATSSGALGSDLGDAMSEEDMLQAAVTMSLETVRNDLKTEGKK
Summary of the method: as §1

BAP1 = biological target: T2, BAP1 (UniProt Q92560)
T2 sequence (whole entry): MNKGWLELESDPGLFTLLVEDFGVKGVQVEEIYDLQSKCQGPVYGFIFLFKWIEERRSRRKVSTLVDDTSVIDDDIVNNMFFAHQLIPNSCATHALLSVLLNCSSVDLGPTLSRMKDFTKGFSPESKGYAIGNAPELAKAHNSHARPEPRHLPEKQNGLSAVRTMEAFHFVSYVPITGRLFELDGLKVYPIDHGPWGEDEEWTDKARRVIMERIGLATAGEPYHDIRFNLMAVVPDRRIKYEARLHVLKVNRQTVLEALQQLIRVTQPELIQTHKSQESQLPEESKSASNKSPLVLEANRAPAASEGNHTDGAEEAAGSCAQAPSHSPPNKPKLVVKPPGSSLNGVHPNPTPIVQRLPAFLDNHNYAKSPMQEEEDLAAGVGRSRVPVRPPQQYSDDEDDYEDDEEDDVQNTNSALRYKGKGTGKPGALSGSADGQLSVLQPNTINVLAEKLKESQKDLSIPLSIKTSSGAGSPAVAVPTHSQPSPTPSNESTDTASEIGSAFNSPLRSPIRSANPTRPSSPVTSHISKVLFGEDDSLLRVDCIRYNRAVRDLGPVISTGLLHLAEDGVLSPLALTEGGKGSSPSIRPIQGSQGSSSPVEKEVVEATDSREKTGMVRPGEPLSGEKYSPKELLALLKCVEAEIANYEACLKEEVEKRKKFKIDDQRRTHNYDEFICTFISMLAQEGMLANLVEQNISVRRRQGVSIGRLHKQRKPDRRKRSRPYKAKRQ
Summary of the method: as §1

EIF3F = EIF3F (UniProt O00303)
Chain of EIF3F (O00303 whole entry): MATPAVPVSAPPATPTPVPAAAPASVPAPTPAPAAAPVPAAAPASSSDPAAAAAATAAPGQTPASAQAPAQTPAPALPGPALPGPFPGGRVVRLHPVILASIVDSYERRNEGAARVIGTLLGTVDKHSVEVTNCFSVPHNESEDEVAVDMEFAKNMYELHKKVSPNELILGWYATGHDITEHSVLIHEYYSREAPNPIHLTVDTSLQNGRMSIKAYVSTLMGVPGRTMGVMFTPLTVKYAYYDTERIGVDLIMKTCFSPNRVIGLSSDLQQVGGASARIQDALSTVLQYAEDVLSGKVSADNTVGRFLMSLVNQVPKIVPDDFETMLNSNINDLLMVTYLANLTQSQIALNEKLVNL
Summary of the method: as §1

EIF3H = EIF3H (UniProt O15372)
Chain of EIF3H (O15372 whole entry): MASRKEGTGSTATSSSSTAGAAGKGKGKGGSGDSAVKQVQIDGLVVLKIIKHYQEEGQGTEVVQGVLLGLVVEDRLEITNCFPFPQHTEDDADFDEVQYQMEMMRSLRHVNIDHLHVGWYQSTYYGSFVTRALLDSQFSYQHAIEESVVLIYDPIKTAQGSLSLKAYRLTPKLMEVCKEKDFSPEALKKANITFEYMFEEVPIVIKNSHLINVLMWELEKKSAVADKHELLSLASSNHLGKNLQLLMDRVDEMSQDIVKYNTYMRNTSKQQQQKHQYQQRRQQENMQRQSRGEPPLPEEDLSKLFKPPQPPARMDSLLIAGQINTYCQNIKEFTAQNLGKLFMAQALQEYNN
Summary of the method: as §1

FAM105A = biological target: T3, FAM105A (UniProt Q9NUU6)
T3 sequence (whole entry): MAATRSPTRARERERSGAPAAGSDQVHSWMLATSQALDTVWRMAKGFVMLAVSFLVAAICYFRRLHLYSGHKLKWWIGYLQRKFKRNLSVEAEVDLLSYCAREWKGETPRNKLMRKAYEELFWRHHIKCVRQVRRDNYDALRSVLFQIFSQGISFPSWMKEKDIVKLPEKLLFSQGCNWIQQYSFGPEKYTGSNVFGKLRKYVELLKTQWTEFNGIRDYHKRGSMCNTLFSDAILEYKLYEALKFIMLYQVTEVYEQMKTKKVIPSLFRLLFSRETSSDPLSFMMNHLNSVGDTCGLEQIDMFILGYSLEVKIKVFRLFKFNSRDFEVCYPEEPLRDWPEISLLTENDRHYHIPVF
Summary of the method: as §1

OTUB1 = OTUB1 (UniProt Q96FW1)
Chain of OTUB1 (Q96FW1 whole entry): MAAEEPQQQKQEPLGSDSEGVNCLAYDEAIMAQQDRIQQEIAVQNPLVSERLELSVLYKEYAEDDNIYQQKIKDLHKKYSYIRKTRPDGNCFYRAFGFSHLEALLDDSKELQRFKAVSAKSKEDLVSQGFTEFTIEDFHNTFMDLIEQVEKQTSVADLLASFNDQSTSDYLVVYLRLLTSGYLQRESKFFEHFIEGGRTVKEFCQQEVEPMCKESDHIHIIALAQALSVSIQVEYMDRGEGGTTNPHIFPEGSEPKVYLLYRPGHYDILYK
Summary of the method: as §1

OTUD4 = biological target: T4, OTUD4 (UniProt Q01804)
T4 sequence (whole entry): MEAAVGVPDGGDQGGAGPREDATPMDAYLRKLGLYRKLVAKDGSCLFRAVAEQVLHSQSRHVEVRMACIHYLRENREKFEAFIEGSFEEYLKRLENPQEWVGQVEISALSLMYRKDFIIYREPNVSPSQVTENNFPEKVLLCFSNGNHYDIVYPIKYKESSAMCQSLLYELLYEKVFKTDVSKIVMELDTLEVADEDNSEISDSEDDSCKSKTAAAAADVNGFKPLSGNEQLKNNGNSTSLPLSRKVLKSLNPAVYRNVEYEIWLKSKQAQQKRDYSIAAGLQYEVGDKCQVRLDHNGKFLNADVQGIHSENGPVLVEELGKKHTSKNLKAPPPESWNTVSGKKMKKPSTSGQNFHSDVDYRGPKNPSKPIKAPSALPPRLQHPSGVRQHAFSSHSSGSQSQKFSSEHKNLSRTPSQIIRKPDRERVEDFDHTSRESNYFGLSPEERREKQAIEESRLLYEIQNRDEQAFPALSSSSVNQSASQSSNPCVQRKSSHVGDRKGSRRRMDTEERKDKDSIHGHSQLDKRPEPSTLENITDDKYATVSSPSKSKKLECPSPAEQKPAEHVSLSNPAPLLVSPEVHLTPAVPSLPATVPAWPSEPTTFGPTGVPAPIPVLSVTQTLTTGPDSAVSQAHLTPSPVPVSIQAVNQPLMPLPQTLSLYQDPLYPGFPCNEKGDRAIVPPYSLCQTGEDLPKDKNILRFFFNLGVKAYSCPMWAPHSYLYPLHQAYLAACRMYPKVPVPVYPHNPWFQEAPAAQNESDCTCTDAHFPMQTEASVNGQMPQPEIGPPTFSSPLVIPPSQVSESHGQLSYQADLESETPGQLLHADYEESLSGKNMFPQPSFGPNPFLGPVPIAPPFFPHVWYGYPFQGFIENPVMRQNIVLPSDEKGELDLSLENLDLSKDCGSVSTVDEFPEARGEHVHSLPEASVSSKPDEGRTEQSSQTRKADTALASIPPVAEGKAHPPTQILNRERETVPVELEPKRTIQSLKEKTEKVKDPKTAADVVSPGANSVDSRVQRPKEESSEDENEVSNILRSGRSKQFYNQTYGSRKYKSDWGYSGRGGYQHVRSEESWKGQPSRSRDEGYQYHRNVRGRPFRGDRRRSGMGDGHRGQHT
Summary of the method: as §1

OTUD5 = biological target: T5, OTUD5 (UniProt Q96G74)
T5 sequence (whole entry): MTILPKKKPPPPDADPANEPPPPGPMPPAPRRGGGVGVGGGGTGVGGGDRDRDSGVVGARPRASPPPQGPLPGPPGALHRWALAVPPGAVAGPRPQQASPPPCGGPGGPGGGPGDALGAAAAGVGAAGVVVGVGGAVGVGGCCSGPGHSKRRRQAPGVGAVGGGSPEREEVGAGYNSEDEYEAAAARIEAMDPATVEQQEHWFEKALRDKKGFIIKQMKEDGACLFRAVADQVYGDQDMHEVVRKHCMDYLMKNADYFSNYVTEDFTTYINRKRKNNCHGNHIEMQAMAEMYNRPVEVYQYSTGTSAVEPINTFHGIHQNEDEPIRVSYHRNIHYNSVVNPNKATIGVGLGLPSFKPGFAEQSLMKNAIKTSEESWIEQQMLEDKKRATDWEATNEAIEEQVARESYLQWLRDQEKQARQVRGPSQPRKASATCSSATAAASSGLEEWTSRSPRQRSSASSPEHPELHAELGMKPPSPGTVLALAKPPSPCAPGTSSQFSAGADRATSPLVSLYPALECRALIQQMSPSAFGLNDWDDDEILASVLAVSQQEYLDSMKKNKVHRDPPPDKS
Summary of the method: as §1

Measured: log2 ratio of Biotin-Ahx-Ub-VS probe labelling

Cc1cccc(N(CCC#N)C(=O)CCl)c1C
active: OTUD4 -1.76
inactive: ALG13 -0.29 | ATXN3 0.0325 | BAP1 -0.645 | EIF3F -0.0896 | EIF3H 0.111 | FAM105A -0.0506 | OTUB1 0.00102 | OTUD5 -0.19
